SMILES strings stand for the structures. Hit rate of the full screen: of about 2,400 compounds, about 220 (9.2%) were called active. Shown is part of a subset that was picked to be rich in actives. A number with no mark means an inactive call.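 Rule for the calls: active = signal change above the mean of dofetilide-free buffer controls plus 3 SD, so a positive margin; inactive = the rest.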

This assay is described as follows: nonspecific flux effects in parental CHO-K1, confirmation, counter-screen for hERG block protection project, cell-based, CHO-K1 parental line, FluxOR thallium flux (AID 1839).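 Note: compounds applied alone with no dofetilide to cells lacking hERG.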 To be noted: CHO-K1 parental cells, FluxOR thallium flux fluorescence; at 10 µM. Background: A counterscreen serves to expose hits that act by an unwanted route or on another target.
For the compound `CCN(CC)c1ccc(NC(=S)NC(=O)c2cccs2)cc1`, the signal change vs control minus 3*SD hit threshold (margin above threshold, higher = more increase) was -20.8%.
To `O=C(NC(=S)N1CCCc2ccccc21)c1ccccc1` belongs -30.8%.
To `C=CCc1cc(Cl)ccc1OCCOCCN(C)C` belongs -30%; to `COc1ccc(N2C(=O)/C(=C/c3cccs3)NC2=S)cc1`, -29.8%; to `Cc1ccc(-c2csc3nc[nH]c(=S)c23)cc1`, -1.7%.
To `COc1cccc(N=Nc2ccc(O)c3ncccc23)c1` belongs -23.6%.
Take `COc1ccccc1C(=O)NNC(=O)C(=O)Nc1cccc(Cl)c1C`: the signal change vs control minus 3*SD hit threshold (margin above threshold, higher = more increase) is 55.6% (active).
For the compound `CCOCCCn1c(=S)[nH]c2cc(C(=O)NCCOC)ccc2c1=O`, the signal change vs control minus 3*SD hit threshold (margin above threshold, higher = more increase) is -21.5%.
To `Cc1cc(S(=O)(=O)N2CCOCC2)ccc1OCC(=O)NCc1ccco1` belongs -27.2%.
Consider `Oc1c(N=Nc2ccccn2)ccc2ccccc12`, for which the signal change vs control minus 3*SD hit threshold (margin above threshold, higher = more increase) is -28.3%.
Turning to `CC(NC(=O)NC1CCCCC1)c1ccc2c(c1)OCO2` (configuration not stated), the signal change vs control minus 3*SD hit threshold (margin above threshold, higher = more increase) was -5.4%.
To `N#Cc1ccc(-c2nc3cc(Cl)ccc3c(=O)n2O)cc1` belongs -29.9%.
The result for `Cc1cccc(-n2c(=S)[nH]c3sc4c(c3c2=O)CCc2ccccc2-4)c1` reads -27.1%; that for `O=C(c1ccc(CS(=O)c2cccc(Cl)c2)o1)N1CCCCCC1` (configuration not stated), -32.8%; that for `Cc1ccc(NC(=O)C(=O)NNC(=O)c2cccs2)cc1`, 27.4% (active).
To `CN(NC1OC(=O)c2ccccc21)c1ccccc1[N+](=O)[O-]` (configuration not stated) belongs -30.9%; to `O=C(NC(=S)Nc1ccc(N2CCCCC2)cc1)c1cccs1`, -2.8%; to `O=C(COc1ccc2ccccc2c1)NNC(=O)C(=O)Nc1ccccc1`, 15.8% (active).
As to `O=C(NC(=S)Nc1ccccc1N1CCCCC1)c1cccs1`, the signal change vs control minus 3*SD hit threshold (margin above threshold, higher = more increase) is -17.4%.
For `CCn1c(=S)[nH]c2sc3c(c2c1=O)CCCCC3`, the signal change vs control minus 3*SD hit threshold (margin above threshold, higher = more increase) is 37.1% (active).
In the case of `Cc1ccc(/C=N/N2C(=O)c3ccccc3NC2c2ccc(C)cc2)cc1` (configuration not stated), the signal change vs control minus 3*SD hit threshold (margin above threshold, higher = more increase) was -30%.
Consider `Cc1cc([N+](=O)[O-])ccc1-c1ccc(C2Nc3ccccc3C(=O)N2O)o1` (configuration not stated), for which the signal change vs control minus 3*SD hit threshold (margin above threshold, higher = more increase) is -18.3%.
For `COc1ccc(N2CCN(C(=S)NC(=O)c3cccs3)CC2)c([N+](=O)[O-])c1`, the signal change vs control minus 3*SD hit threshold (margin above threshold, higher = more increase) was -27.4%.
The result for `CCc1ccc(S(=O)(=O)NC(=S)NC2CCCCC2)cc1` reads 1.9% (active); that for `CCSc1nnc(NC(=O)Cn2cnc3c2c(=O)n(C)c(=O)n3C)s1`, -29.2%.
The result for `CCCOc1ccc(CN(CCC#N)C(=S)NC(=O)c2ccccc2)cc1` reads -20.4%.
The result for `CSc1nc(-c2ccccc2)[nH]c(=S)c1C(C)=O` reads 34.8% (active); that for `Oc1c(Br)cc(Br)cc1C=Nc1ccc2[nH]ncc2c1`, 11% (active); that for `CCOC(=O)c1sc(NN=C(C(=O)OC)C(=O)OC)c(C(=O)OCC)c1C`, -7.4%.
As for `C/C(=N\NC(=O)c1cc2ccccc2cc1O)c1cc2ccccc2o1`, the signal change vs control minus 3*SD hit threshold (margin above threshold, higher = more increase) was 50.8% (active).
For `CCC1=NN(C(=O)c2ccc(Cl)cc2)C(O)(c2ccccc2)C1` (configuration not stated), the signal change vs control minus 3*SD hit threshold (margin above threshold, higher = more increase) is -32.2%.
The result for `Cc1ccc(OCC(=O)NC(=S)Nc2ccc(Br)cn2)cc1C` reads -27.8%; that for `O=C(N/N=C1/C(=O)c2cccc3cccc1c23)c1ccc(Cl)cc1`, 41.5% (active); that for `Cc1ccc(NC(=S)NC(=O)c2sc3ccccc3c2Cl)c(C(=O)O)c1`, -25.3%.
The result for `O=C(NC(=S)NC1CCCc2ccccc21)c1ccco1` (configuration not stated) reads -14.2%; that for `COc1cc(/C=N/n2cnc3scc(-c4cccs4)c3c2=O)cc(OC)c1OC`, -32%; that for `Cn1nc(C(F)(F)F)c(-c2ccc(Br)cc2)c1NC(=O)c1cccnc1`, -37.7%.
The result for `CCOC(=O)NC(=S)Nc1ccc(C(C)(C)C)cc1` reads -14.3%.
As to `Cc1ccccc1NC(=S)NC(=O)c1cc(-c2ccccc2)nc2ccccc12`, the signal change vs control minus 3*SD hit threshold (margin above threshold, higher = more increase) was -15.1%.
Turning to `COc1ccccc1C(=O)Nc1ccnn1C1CCN(C(=O)c2ccoc2C)CC1`, the signal change vs control minus 3*SD hit threshold (margin above threshold, higher = more increase) is -41.5%.
Consider `COc1cccc(C=Nc2cc(C)cc(C)c2)c1O`, for which the signal change vs control minus 3*SD hit threshold (margin above threshold, higher = more increase) was -7.5%.
The result for `COc1cccc(C=NCC(C)N=Cc2cccc(OC)c2O)c1O` (configuration not stated) reads -13.1%; that for `S=c1[nH]cnc2scc(-c3ccc(Br)cc3)c12`, -22%; that for `Cc1ccc(C(C)NC(=O)C2CCCC2)cc1C` (configuration not stated), 0.7% (active).
The result for `O=C1NCC(=O)N2C(c3ccccc3)c3[nH]c4ccccc4c3C[C@@H]12` (some centres not stated) reads -28.2%.
To `CC(Oc1ccc(Br)cc1)c1nc2c3ccccc3nc(=S)n2[nH]1` (configuration not stated) belongs -25%.
As to `COc1ccccc1CNC(=O)COC(=O)c1ccccn1`, the signal change vs control minus 3*SD hit threshold (margin above threshold, higher = more increase) was -28.9%.
The result for `CCC(C)n1c(=S)[nH]c2ccccc2c1=O` (configuration not stated) reads -5.7%; that for `O=C(NC(=S)N1CCCc2ccccc21)c1ccc([N+](=O)[O-])cc1`, -14.7%; that for `CC(C)(C)c1ccc(C(=O)NC(=S)N2CCCC2)cc1`, -17.2%.
The result for `CCOC(=O)C1=C(c2ccccc2)NC(=O)NC1c1ccc(O)c(Cl)c1` (configuration not stated) reads -23.2%; that for `O=C1C(c2ccccc2)C(c2ccccc2)NC(c2ccccc2)C1c1ccccc1` (configuration not stated), -27.2%.
The result for `O=C(NC(=S)Nc1nc2c(s1)CSc1ccccc1-2)c1ccccc1` reads -20.9%; that for `C=CCN(CC=C)C(=S)NC(=O)c1ccc(-c2ccccc2)cc1`, -9.3%; that for `CCCN1C(=O)/C(=C/c2ccc3c(c2)OCO3)NC1=S`, -21.2%.
As to `CCCCCCC1CCC(C(=O)N2CCOCC2)CC1` (configuration not stated), the signal change vs control minus 3*SD hit threshold (margin above threshold, higher = more increase) was -21.3%.
To `CCc1cc(=O)[nH]c(SCc2ccc(C)cc2)n1` belongs -28.5%; to `CC(C)COn1c(=S)[nH]c2ccccc2c1=O`, -10.2%.
To `COc1ccc(NC(=S)Nc2ccccn2)cc1` belongs -35.9%.
To `S=c1nc(Cc2ccc(Cl)cc2)[nH]c2ccccc12` belongs 7.6% (active); to `COc1ccc(C(=O)CC(=O)C(=O)Nc2ccc(C)c(C)c2)cc1`, -27.5%.
Take `O=C(O)CSc1nc2ccccc2nc1Cc1ccccc1F`: the signal change vs control minus 3*SD hit threshold (margin above threshold, higher = more increase) is -22.7%.
The result for `Cc1ccc(/C=N/NC(=O)c2cc(-c3ccncc3)nc3ccccc23)o1` reads -58.7%; that for `S=c1nc(-c2ccc(Br)cc2)[nH]c2ccccc12`, 53.6% (active).
The result for `Cc1ccc2[nH]c(C(=O)O)c(-c3ccccc3)c2c1` reads -18.6%; that for `CC(CCc1ccccc1)NC(=S)NC(=O)c1ccco1` (configuration not stated), 0%; that for `CC1CCC(n2c(=S)[nH]c3ccccc3c2=O)CC1` (configuration not stated), 23.6% (active).
The result for `CCOC(=O)c1[nH]c(=O)[nH]c1COC(=O)c1cc2ccccc2o1` reads -34.3%.
On to `C=CCNc1sc(C(=O)C(C)(C)C)c(N)c1C#N`, for which the signal change vs control minus 3*SD hit threshold (margin above threshold, higher = more increase) is -32.1%.
As for `CCn1c(SCC(N)=O)nc2sc3c(c2c1=O)CCCC3`, the signal change vs control minus 3*SD hit threshold (margin above threshold, higher = more increase) was -14.4%.
On to `N=C1C(=O)OCC1c1cc(Cl)ccc1NC(=O)Nc1ccccc1` (configuration not stated), for which the signal change vs control minus 3*SD hit threshold (margin above threshold, higher = more increase) is -31.4%.
The result for `N#Cc1cccc(N=c2ssnc2Cl)c1` reads -30.2%.
On to `Cc1ccc(C)n1-n1c(C)nc2scc(-c3ccccc3)c2c1=O`, for which the signal change vs control minus 3*SD hit threshold (margin above threshold, higher = more increase) is -33.2%.
The result for `Cc1ccc(/C(O)=C/C(=O)C(=O)NC23CC4CC(CC(C4)C2)C3)cc1` reads -22.7%; that for `NC(=O)CSc1nc2ccccc2c(=O)n1CCc1ccccc1`, -28.3%; that for `O=[N+]([O-])c1ccc(CSc2nnc(SCc3ccc(Cl)cc3)s2)cc1`, -24.5%.
Take `O=C(NC(=S)N(CCO)Cc1ccccc1)c1cc(Br)ccc1Cl`: the signal change vs control minus 3*SD hit threshold (margin above threshold, higher = more increase) is -12.2%.
The result for `COc1cccc(-n2nc(C(=O)O)c3ccccc3c2=O)c1` reads 4.7% (active).
To `C=CCn1c(=S)[nH]c2ccc(Br)cc2c1=O` belongs -17.4%; to `Cc1occc1C(=O)NNC(=S)NC(=O)COc1ccc(Cl)cc1Cl`, -23.7%; to `CC(=O)NC1C(Oc2ccccc2C)OC(CO)C(O)C1O` (configuration not stated), -23.9%.
The result for `CC(C)Nc1nc(SCC(N)=O)nc(N2CCOCC2)n1` reads -27.8%; that for `CN(C)c1ccc(N=Nc2ccc(C(=O)O)cc2)cc1`, -27.2%.
Regarding `CCOC(=O)c1sc2nc(C)nc(SCC(=O)N(C)C3CCS(=O)(=O)C3)c2c1C` (configuration not stated), the signal change vs control minus 3*SD hit threshold (margin above threshold, higher = more increase) was -20.4%.
Regarding `O=C(NC(=S)Nc1ccccc1)c1csnn1`, the signal change vs control minus 3*SD hit threshold (margin above threshold, higher = more increase) is 50.8% (active).
Consider `CC(NC(=O)CCCn1cc([N+](=O)[O-])cn1)c1ccccc1` (configuration not stated), for which the signal change vs control minus 3*SD hit threshold (margin above threshold, higher = more increase) is -29.8%.
To `O=C(NC(=S)NCc1ccccc1)c1cccs1` belongs -11.1%.
To `Cc1ccc(CC23CN4CCN(CC(C4)C2O)C3)c(C)c1` (configuration not stated) belongs -14.8%.
To `CCCCOC(=S)NC(=O)c1sc2ccccc2c1Cl` belongs 24.5% (active).
As to `Cc1cc(C)c(S(=O)(=O)NCc2ccccn2)c(C)c1`, the signal change vs control minus 3*SD hit threshold (margin above threshold, higher = more increase) is -22.6%.
The result for `Cc1nnc2ccc(-c3cccc(NC(=O)c4ccc(Cl)nc4)c3)nn12` reads -41.7%; that for `C/C(O)=C/c1nc2ccccc2[nH]c1=O`, -30.7%.
The result for `CCOC(=O)c1c(-c2ccccc2)csc1NC(=S)NC` reads -10.9%; that for `Cn1cc([N+](=O)[O-])c(C(=O)NCc2cc3cc(Cl)ccc3[nH]2)n1`, -24.3%.
To `CC1=NN(C(=O)c2ccc(Cl)cc2)C(O)(c2ccccc2)C1` (configuration not stated) belongs -21.7%; to `COc1ccc(C)cc1NC(=O)Nc1ccc(C(=O)N2CCCC2)cc1`, -20.5%.
Consider `CC(C)Cn1c(=S)[nH]c2cc(Cl)ccc21`, for which the signal change vs control minus 3*SD hit threshold (margin above threshold, higher = more increase) is -22.1%.

The values are drawn from PubChem BioAssay AID1839 (Johns Hopkins Ion Channel Center, 2009).
